Data: PubChem BioAssay (NCATS)
Inconclusive results are not listed. Where a call stands in place of a potency, no number is given. Calls of active or inactive are those of the source. Calls come from the whole dose curve; as a rule, active = well fitted inhibition curve with a large enough effect; inconclusive = small, poorly fitted or top-dose-only effect; inactive = flat fitted curve, though single readings scatter.

target: Calcium and integrin-binding protein 1 (Homo sapiens) (UniProt Q99828); experiment: Primary qHTS for Identification of Calcium Integrin Binding Protein 1 (CIB1) Competitor (AID 1508620); conditions: CIB1-GST / FITC-alphaIIb peptide fluorescence polarization; series mostly up to 114 µM; note: top concentration of the series differs between compounds
Sequence (Q99828 whole entry, looked up): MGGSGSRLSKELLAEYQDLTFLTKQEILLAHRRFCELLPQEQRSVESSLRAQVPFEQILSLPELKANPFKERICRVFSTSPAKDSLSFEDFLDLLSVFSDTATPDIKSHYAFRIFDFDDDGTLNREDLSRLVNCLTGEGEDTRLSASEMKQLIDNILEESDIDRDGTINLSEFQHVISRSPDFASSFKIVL
Method in brief: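 Fluorescence polarization competition: GST-tagged CIB1 (1 uM final) preincubated with compound 15 min at room temperature, then FITC-labelled alphaIIb peptide (100 nM final) added. After 15 min at room temperature, polarization read at Ex 480/Em 540.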

COc1cccc(-c2nnc3n2N=C(c2cc(OC)ccc2OC)CS3)c1 was tested. Which Potency did it give?
The Potency was “inactive”.

With O=C(Nc1ccc(-c2nc3ccccc3[nH]2)cc1)c1ccc2sccc2c1 as the molecule, how does the Potency read?
Its Potency is “inactive”.

How did the Potency turn out when CC(=O)N1CCN(c2nc(-c3ccc(Br)cc3)cs2)CC1 was run?
Its Potency is “inactive”.

Which Potency does the source give for O=C(OCC#CCSc1nnc(-c2ccc3ccccc3c2)o1)c1ccc(F)c(F)c1 here?
The Potency was “inactive”.

How did the Potency turn out when COc1ccc(C=O)cc1COc1ccc(NC(C)=O)cc1 was run?
The Potency was “inactive”.

With O=C(Nc1cccc(-c2nn3c(=O)cc(N4CCNCC4)nc3s2)c1)c1ccon1 as the molecule, how does the Potency read?
Its Potency is “inactive”.

With O=C(OCC#CCSc1nnc(-c2cccc3ccccc23)o1)c1csc2ccccc12 as the molecule, how does the Potency read?
The Potency was “inactive”.

For Cc1cccc(-c2ccc3ncnc(NCc4cc(C)cs4)c3c2)c1, which Potency is on record?
Its Potency is “inactive”.

With Cc1cc2c(s1)c1cnn(Cc3cccc(C(F)(F)F)c3)c(=O)c1n2C as the molecule, how does the Potency read?
Its Potency is “inactive”.

For Cc1ccc(NS(=O)(=O)c2ccc3c(c2)N(C)CCO3)cc1C, which Potency is on record?
Its Potency is “inactive”.

O=C(Nc1ncc(Cc2ccc(C(F)(F)F)cc2)s1)c1ccc(-c2ccccc2)o1 was tested. Which Potency did it give?
The Potency was “inactive”.

With Cc1cc(C)nc(NC(=S)N2CCN(c3ccc4ccccc4n3)CC2)c1 as the molecule, how does the Potency read?
Its Potency is “inactive”.

With Cc1csc(CNc2ncnc3ccc(-c4cccnc4)cc23)c1 as the molecule, how does the Potency read?
Its Potency is “inactive”.

Which Potency does the source give for FC(F)(F)c1ccccc1-c1nc(NCc2ccc(-c3cccc(Cl)c3)cc2)c2ccccc2n1 here?
The Potency was “inactive”.

How did the Potency turn out when Cc1cc(N[S+](=O)([O-])c2ccc(NC(=O)Cc3ccc4c(c3)CCO4)cc2)no1 was run?
Its Potency is “inactive”.

Cc1cccc(-n2cnc3cc(C(=O)N4CCC(N5CCOCC5)CC4)ccc32)c1 was tested. Which Potency did it give?
Its Potency is “inactive”.

For O=C(O)c1ccc(-c2nn3c(=O)cc(N4CCNCC4)nc3s2)cc1, which Potency is on record?
Its Potency is “inactive”.
